# In ChEMBL document CHEMBL1201862, “PubChem BioAssay data set” (2004):
# Several values for one entry are separate records, joined by “and”; a condition that tells them apart may be missing. Equal values may be shown once.
# Assay: A High Throughput Confirmatory Assay used to Identify Novel Compounds that Inhibit Mycobacterium Tuberculosis in the absence of Glycerol using Purified and Synthesized Compounds (7).
# Assay type: functional; call rule not given here
row,Compound,IC90
1,CC1CCCN(C(=O)c2ccc(CNc3c(N4CCCCC4)c(=O)c3=O)cc2)C1 (stereo not drawn),> 100 µM (active)
2,O=C(NCCc1ccc(Cl)cc1)C1CCC(CNc2c(N3CCCCC3)c(=O)c2=O)CC1 (stereo not drawn),> 100 µM (active)
3,CC1CCN(C(=O)c2ccc(CNc3c(N4CCCC4)c(=O)c3=O)cc2)CC1,> 100 µM (active)
4,CC1CC(C)CN(C(=O)C2CCC(CNc3c(N4CCCCC4)c(=O)c3=O)CC2)C1 (stereo not drawn),> 75 µM (active) and > 100 µM (active)
5,CC1CC(C)CN(C(=O)c2ccc(CNc3c(N4CCCC4)c(=O)c3=O)cc2)C1 (stereo not drawn),> 100 µM (active)
6,CC1CCCN(C(=O)C2CCC(CNc3c(N4CCCCC4)c(=O)c3=O)CC2)C1 (stereo not drawn),> 100 µM (active)
7,CC(C)OC(=O)CSc1ncnc2c1cnn2-c1ccccc1,> 100 µM (active)
8,COc1ccc(N2CCN(C(=O)c3ccc(CNc4c(N5CCOCC5)c(=O)c4=O)cc3)CC2)cc1,> 100 µM (active)
9,O=C(c1ccc(CNc2c(N3CCCC3)c(=O)c2=O)cc1)N1CCc2ccccc2C1,> 100 µM (active)
10,O=C(C1CCC(CNc2c(N3CCCCC3)c(=O)c2=O)CC1)N1CCCCC1 (stereo not drawn),> 100 µM (active)
11,O=C(c1ccc(CNc2c(N3CCCC3)c(=O)c2=O)cc1)N1CC=C(c2ccccc2)CC1,> 68.8 µM (active) and > 79.4 µM (active)
12,CC(=O)c1ccc(NC(=O)c2ccc(CNc3c(N4CCOCC4)c(=O)c3=O)cc2)cc1,> 100 µM (active)
13,O=C(NCCc1ccc(Cl)cc1)c1ccc(CNc2c(N3CCOCC3)c(=O)c2=O)cc1,> 100 µM (active)
